Reference: PubChem BioAssay AID1159580 (chemical genetic matrix, 2015)
Hit rate of the full screen: of about 5,500 compounds, about 2,000 (36%) were called active. Another 18% or so got no clear call; they are omitted. Rule as the data show it: active = normalized growth mostly below about 0.91 (no sharp cut-off); inconclusive = no clear call, values can overlap the other calls; inactive = mostly above about 0.92. The list shows a part of the results.

Test: chemical genetic growth profiling, strain panel (AID 1159580);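 also: tested at 20 µM; growth read once vehicle control cultures reached saturation at 30 °C; 1 = growth at the plate median or of vehicle wells; lower values mean less growth of the strain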
Settings: growth OD
[1] = S. cerevisiae deletion strains, locus YDL101C, strain DUN1, hits give low values
[2] = S. cerevisiae deletion strains, locus YHR030C, strain SLT2, hits give low values

Measured: normalized growth

COc1ccc(Oc2ccc([N+](=O)[O-])cc2C(=O)O/N=C(/N)c2ccc(C(F)(F)F)cc2)cc1
inactive: S. cerevisiae deletion strains, locus YAR019C, strain CDC15, hits give low values 1 | S. cerevisiae deletion strains, locus YBL105C, strain PKC1, hits give low values 0.991 | S. cerevisiae deletion strains, locus YBR135W, strain CKS1, hits give low values 0.991 | S. cerevisiae deletion strains, locus YBR136W, strain MEC1, hits give low values 0.996 | S. cerevisiae deletion strains, locus YBR160W, strain CDC28, hits give low values 0.997 | S. cerevisiae deletion strains, locus YDL017W, strain CDC7, hits give low values 1 | S. cerevisiae deletion strains, locus YDL028C, strain MPS1, hits give low values 1 | [1] 0.988 | S. cerevisiae deletion strains, locus YDL108W, strain KIN28, hits give low values 0.99 | S. cerevisiae deletion strains, locus YDL132W, strain cdc53, hits give low values 0.982 | S. cerevisiae deletion strains, locus YDL214C, strain PRR2, hits give low values 1.01 | S. cerevisiae deletion strains, locus YDR052C, strain DBF4, hits give low values 1 | S. cerevisiae deletion strains, locus YDR054C, strain cdc34, hits give low values 0.99 | S. cerevisiae deletion strains, locus YDR226W, strain ADK1, hits give low values 0.987 | S. cerevisiae deletion strains, locus YDR477W, strain SNF1, hits give low values 0.999 | S. cerevisiae deletion strains, locus YER123W, strain YCK3, hits give low values 0.983 | S. cerevisiae deletion strains, locus YER133W, strain GLC7, hits give low values 1 | S. cerevisiae deletion strains, locus YFL009W, strain cdc4, hits give low values 0.998 | S. cerevisiae deletion strains, locus YFL029C, strain CAK1, hits give low values 1 | S. cerevisiae deletion strains, locus YFR003C, strain YPI1, hits give low values 1.01 | S. cerevisiae deletion strains, locus YFR019W, strain FAB1, hits give low values 1 | S. cerevisiae deletion strains, locus YFR028C, strain CDC14, hits give low values 0.998 | S. cerevisiae deletion strains, locus YGR040W, strain KSS1, hits give low values 1 | S. cerevisiae deletion strains, locus YGR052W, strain FMP48, hits give low values 1.01 | S. cerevisiae deletion strains, locus YGR092W, strain DBF2, hits give low values 1.03 | [2] 0.92 | S. cerevisiae deletion strains, locus YHR079C, strain IRE1, hits give low values 1 | S. cerevisiae deletion strains, locus YHR082C, strain KSP1, hits give low values 1.11 | S. cerevisiae deletion strains, locus YHR205W, strain SCH9, hits give low values 0.991 | S. cerevisiae deletion strains, locus YIL147C, strain SLN1, hits give low values 1 | S. cerevisiae deletion strains, locus YJL095W, strain BCK1, hits give low values 1 | S. cerevisiae deletion strains, locus YJL128C, strain PBS2, hits give low values 0.957 | S. cerevisiae deletion strains, locus YJL157C, strain FAR1, hits give low values 1.02 | S. cerevisiae deletion strains, locus YJR016C, strain ILV3, hits give low values 1 | S. cerevisiae deletion strains, locus YJR066W, strain TOR1 (second series), hits give low values 0.964 | S. cerevisiae deletion strains, locus YJR066W, strain TOR1, hits give low values 1.07 | S. cerevisiae deletion strains, locus YKL048C, strain ELM1, hits give low values 0.995 | S. cerevisiae deletion strains, locus YKL067W, strain YNK1, hits give low values 0.999 | S. cerevisiae deletion strains, locus YKL101W, strain HSL1, hits give low values 0.998 | S. cerevisiae deletion strains, locus YKL193C, strain SDS22, hits give low values 1 | S. cerevisiae deletion strains, locus YKL203C, strain TOR2, hits give low values 1.03 | S. cerevisiae deletion strains, locus YLR113W, strain HOG1, hits give low values 0.919 | S. cerevisiae deletion strains, locus YLR133W, strain CKI1, hits give low values 1.01 | S. cerevisiae deletion strains, locus YLR403W, strain SFP1, hits give low values 1.01 | S. cerevisiae deletion strains, locus YML070W, strain DAK1, hits give low values 1.01 | S. cerevisiae deletion strains, locus YMR001C, strain CDC5, hits give low values 1.01 | S. cerevisiae deletion strains, locus YMR205C, strain PFK2 (second series), hits give low values 0.989 | S. cerevisiae deletion strains, locus YMR277W, strain FCP1, hits give low values 1.01 | S. cerevisiae deletion strains, locus YNL006W, strain LST8, hits give low values 1 | S. cerevisiae deletion strains, locus YNL020C, strain ARK1, hits give low values 1.02 | S. cerevisiae deletion strains, locus YNL161W, strain CBK1, hits give low values 0.994 | S. cerevisiae deletion strains, locus YNL183C, strain NPR1, hits give low values 1.04 | S. cerevisiae deletion strains, locus YNL207W, strain RIO2, hits give low values 1 | S. cerevisiae deletion strains, locus YNL222W, strain SSU72, hits give low values 0.997 | S. cerevisiae deletion strains, locus YNL307C, strain MCK1 (second series), hits give low values 1 | S. cerevisiae deletion strains, locus YOL078W, strain AVO1, hits give low values 1 | S. cerevisiae deletion strains, locus YOL136C, strain PFK27, hits give low values 1.01 | S. cerevisiae deletion strains, locus YOR061W, strain CKA2, hits give low values 1.01 | S. cerevisiae deletion strains, locus YOR119C, strain RIO1, hits give low values 1.06 | S. cerevisiae deletion strains, locus YOR231W, strain MKK1, hits give low values 0.985 | S. cerevisiae deletion strains, locus YOR329C, strain SCD5, hits give low values 1 | S. cerevisiae deletion strains, locus YPL031C, strain PHO85, hits give low values 0.988 | S. cerevisiae deletion strains, locus YPL153C, strain RAD53, hits give low values 0.995 | S. cerevisiae deletion strains, locus YPL204W, strain HRR25, hits give low values 1.01 | S. cerevisiae deletion strains, locus YPL209C, strain IPL1, hits give low values 1 | S. cerevisiae deletion strains, locus YPL256C, strain CLN2, hits give low values 0.927 | S. cerevisiae deletion strains, locus YPR025C, strain CCL1, hits give low values 0.999 | S. cerevisiae deletion strains, locus YPR106W, strain ISR1, hits give low values 0.993 | S. cerevisiae deletion strains, locus YPR111W, strain DBF20, hits give low values 0.986 | S. cerevisiae deletion strains, strain NNK1, hits give low values 0.982 | S. cerevisiae deletion strains, strain TSCII, hits give low values 1

COc1c([N+](=O)[O-])cc(C(F)(F)F)cc1[N+](=O)[O-]
inactive: S. cerevisiae deletion strains, locus YAL013W, strain DEP1, hits give low values 0.978 | S. cerevisiae deletion strains, locus YBR229C, strain ROT2, hits give low values 1.01 | [1] 0.982 | S. cerevisiae deletion strains, locus YDR150W, strain NUM1, hits give low values 0.964 | S. cerevisiae deletion strains, locus YEL061C, strain CIN8, hits give low values 1.01 | S. cerevisiae deletion strains, locus YGR078C, strain PAC10, hits give low values 0.975 | [2] 0.732 | S. cerevisiae deletion strains, locus YHR087W, strain rtc3, hits give low values 1.04 | S. cerevisiae deletion strains, locus YJR043C, strain POL32, hits give low values 0.966 | S. cerevisiae deletion strains, locus YJR075W, strain HOC1, hits give low values 1.03 | S. cerevisiae deletion strains, locus YKL190W, strain CNB1, hits give low values 0.998 | S. cerevisiae deletion strains, locus YLR058C, strain SHM2 (second series), hits give low values 1.02 | S. cerevisiae deletion strains, locus YLR085C, strain ARP6, hits give low values 0.823 | S. cerevisiae deletion strains, locus YML094W, strain GIM5, hits give low values 0.903 | S. cerevisiae deletion strains, locus YMR219W, strain ESC1, hits give low values 1 | S. cerevisiae deletion strains, locus YMR263W, strain SAP30, hits give low values 0.971 | S. cerevisiae deletion strains, locus YNL128W, strain TEP1, hits give low values 0.976 | S. cerevisiae deletion strains, locus YNL153C, strain GIM3, hits give low values 0.985 | S. cerevisiae deletion strains, locus YNL298W, strain CLA4 (second series), hits give low values 0.946 | S. cerevisiae deletion strains, locus YNL322C, strain KRE1, hits give low values 0.971 | S. cerevisiae deletion strains, locus YNR030W, strain Alg12, hits give low values 0.975 | S. cerevisiae deletion strains, locus YPL055C, strain LGE1, hits give low values 0.989 | S. cerevisiae deletion strains, locus YPL241C, strain CIN2, hits give low values 0.95 | S. cerevisiae deletion strains, locus YPR135W, strain CTF4, hits give low values 0.902 | S. cerevisiae strains, strain wild type, hits give low values 0.979
active: S. cerevisiae deletion strains, locus YLR039C, strain RIC1, hits give low values 0.486 | S. cerevisiae deletion strains, locus YLR262C, strain YPT6, hits give low values 0.453
